Calls of active or inactive are those of the source.

Assay [1] can be described thus: optical density shifts of acrAB sulA E. coli – strain DRC41, OD650, 48 h, E. coli filamentation inducer project, primary screen (AID 1152).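 Further: E. coli MC1000 strain DRC41 lacking acrAB efflux pump and sulA.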 To be noted: higher = more signal, called active from +8 up or from −8 down.
Assay [2] can be described thus: probe aLefty1 binding on compound microarray – biochemical, small-molecule microarray, 635/667 nm fluorescence, primary screen (AID 1153).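 Further: score merges spot fluorescence with signal-to-noise ratio from the scanned slide images.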 To be noted: higher = more signal.
Assay [3] can be described thus: plasmodial surface anion channel blockers, osmotic lysis – cell-based, P. falciparum Indochina, OD700, 1 h, primary screen (AID 1154). The settings on record: P. falciparum Indochina infected RBC osmotic lysis, higher = more signal, called active from +8 up or from −8 down.
A short description of assay [4]: plasmodial surface anion channel blockers, osmotic lysis – cell-based, P. falciparum Indochina, OD700, 2 h, primary screen (AID 1155).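 Further: lysis reports solute entry through the parasite surface anion channel PSAC.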 To be noted: P. falciparum Indochina infected erythrocytes, higher = more signal, called active from +8 up or from −8 down.
Assay [5] is described as follows: changes in parasitized red cell lysis, either direction – P. falciparum Indochina, OD700, 3 h, PSAC antagonist project, primary screen (AID 1156). To be noted: P. falciparum-infected erythrocytes, osmotic lysis, higher = more signal, called active from +8 up or from −8 down.
The nature of assay [6]: plasmodial surface anion channel blockers, osmotic lysis – cell-based, P. falciparum Indochina, OD700, 18 h, primary screen (AID 1157). To be noted: P. falciparum Indochina infected erythrocytes, osmotic lysis OD700, 18 h; higher = more signal, called active from +8 up or from −8 down.
A short description of assay [7]: S6 kinase pathway phospho-S6 level changes – cell-based, A549, cytoblot, luminescence, serum-stimulated, primary screen (AID 1158).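 Further: serum-stimulated A549 lung adenocarcinoma cells; signal is phosphorylated S6 detected by cytoblot immunostaining with HRP secondary.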 The settings on record: 5 h, higher = more signal.
For assay [8], the target named is NADPH oxidase 2 (Homo sapiens) (UniProt P04839). Put plainly: compounds shifting NOX2 Amplex Red fluorescence – cell-based, HEK293-NOX2, PMA-stimulated, NOX inhibitor project, primary screen (AID 1159). Further: test concentration not given here. To be noted: 45 min, higher = more signal, called active from +8 up or from −8 down.
Assay [9] deals with NADPH oxidase 4 (Homo sapiens) (UniProt Q9NPH5). Put plainly: compounds shifting NOX4 Amplex Red fluorescence – cell-based, HEK293-NOX4, tetracycline-induced, NOX inhibitor project, primary screen (AID 1160). To be noted: HEK293-NOX4, Amplex Red H2O2 fluorescence, 45 min; higher = more signal, called active from +8 up or from −8 down.
For assay [10], the target named is NADPH oxidase 5 (Homo sapiens) (UniProt Q96PH1). Nature of the assay: compounds shifting NOX5 Amplex Red fluorescence – cell-based, HEK293-NOX5, NOX inhibitor project, primary screen (AID 1161). The settings on record: HEK293-NOX5, ionomycin, 45 min, higher = more signal.
Assay [11] in a line: compound effects on lung adenocarcinoma cell viability – A549, calcein-AM fluorescence, 48 h, basal, profiling panel (AID 1162). Further: test concentration not given here. The settings on record: higher = more signal.
Assay [12] in a line: compound effects on differentiated 3T3-L1 adipocyte viability – cell-based, 3T3-L1 adipocytes, calcein-AM fluorescence, 48 h, basal, profiling panel (AID 1163). Further: test concentration not given here. The settings on record: 3T3-L1 adipocytes viability, higher = more signal.
A short description of assay [13]: compound effects on hepatocellular carcinoma cell viability – HepG2, calcein-AM fluorescence, 48 h, basal, profiling panel (AID 1164). Further: test concentration not given here. The settings on record: higher = more signal.
Assay [14] is described as follows: compound effects on multiple myeloma cell viability – MM1S, calcein-AM fluorescence, 48 h, basal, profiling panel (AID 1165).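 Further: viability of MM1S multiple myeloma cells under basal unstimulated conditions; test concentration not given here.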 To be noted: higher = more signal.
A short description of assay [15]: calcein-AM signal in unstimulated myeloma cells – cell-based, calcein-AM fluorescence, 48 h, PK04 Diversity Set, profiling panel (AID 1166).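 Further: cells grown under basal conditions without added stimulus; test concentration not given here.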 To be noted: RPMI8226 myeloma viability, higher = more signal.
Assay [16] is described as follows: JC-1 mitochondrial signal, unstimulated HepG2 cells – cell-based, JC-1 fluorescence, 24 h, 100 nL compound, profiling panel (AID 1167). Further: test concentration not given here. The settings on record: HepG2 mitochondrial potential, higher = more signal.
Assay [17] in a line: JC-1 mitochondrial signal, unstimulated adipocytes – cell-based, JC-1 fluorescence, 3T3-L1 adipocytes, 24 h, 100 nL compound, profiling panel (AID 1168). Further: test concentration not given here. To be noted: JC-1 mitochondrial fluorescence, higher = more signal, called active from +8 up or from −8 down.
A short description of assay [18]: JC-1 mitochondrial signal, unstimulated myeloma cells – cell-based, JC-1 fluorescence, RPMI8226, 24 h, 100 nL compound, profiling panel (AID 1169). Further: test concentration not given here. To be noted: JC-1 mitochondrial potential fluorescence, higher = more signal.
Assay [19] is described as follows: JC-1 mitochondrial signal, unstimulated MM1S myeloma – cell-based, JC-1 fluorescence, 24 h, 100 nL compound, profiling panel (AID 1170). Further: test concentration not given here. The settings on record: MM1S mitochondrial potential, higher = more signal.
The nature of assay [20]: resazurin metabolic signal in A549 cells – cell-based, resazurin fluorescence, 24 h, PK04 Diversity Set, profiling panel (AID 1171). Further: test concentration not given here. To be noted: A549 viability, higher = more signal, called active from +8 up or from −8 down.

Chain of NADPH oxidase 5 (Homo sapiens) (Q96PH1 whole entry, looked up): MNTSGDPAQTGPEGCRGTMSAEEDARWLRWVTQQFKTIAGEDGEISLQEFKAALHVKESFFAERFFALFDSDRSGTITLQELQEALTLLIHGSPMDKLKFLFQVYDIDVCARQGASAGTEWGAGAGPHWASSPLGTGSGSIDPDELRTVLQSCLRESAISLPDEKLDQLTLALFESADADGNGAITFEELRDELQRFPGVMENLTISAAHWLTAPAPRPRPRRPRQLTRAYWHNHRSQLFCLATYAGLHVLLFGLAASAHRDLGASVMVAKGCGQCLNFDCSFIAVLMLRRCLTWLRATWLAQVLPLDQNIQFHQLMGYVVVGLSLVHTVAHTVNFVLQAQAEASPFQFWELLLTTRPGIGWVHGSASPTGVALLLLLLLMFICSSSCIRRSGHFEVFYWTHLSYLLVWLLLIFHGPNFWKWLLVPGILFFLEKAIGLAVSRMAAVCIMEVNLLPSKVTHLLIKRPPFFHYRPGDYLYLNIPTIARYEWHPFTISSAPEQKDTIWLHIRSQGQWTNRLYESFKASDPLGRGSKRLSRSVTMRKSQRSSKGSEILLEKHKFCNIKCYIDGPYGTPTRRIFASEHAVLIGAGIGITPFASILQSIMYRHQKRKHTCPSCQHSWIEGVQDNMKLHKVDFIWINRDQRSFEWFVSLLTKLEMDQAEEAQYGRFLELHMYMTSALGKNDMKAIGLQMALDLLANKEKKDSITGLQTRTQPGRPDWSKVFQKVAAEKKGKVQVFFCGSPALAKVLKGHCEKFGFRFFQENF
Chain of NADPH oxidase 4 (Homo sapiens) (Q9NPH5 whole entry, looked up): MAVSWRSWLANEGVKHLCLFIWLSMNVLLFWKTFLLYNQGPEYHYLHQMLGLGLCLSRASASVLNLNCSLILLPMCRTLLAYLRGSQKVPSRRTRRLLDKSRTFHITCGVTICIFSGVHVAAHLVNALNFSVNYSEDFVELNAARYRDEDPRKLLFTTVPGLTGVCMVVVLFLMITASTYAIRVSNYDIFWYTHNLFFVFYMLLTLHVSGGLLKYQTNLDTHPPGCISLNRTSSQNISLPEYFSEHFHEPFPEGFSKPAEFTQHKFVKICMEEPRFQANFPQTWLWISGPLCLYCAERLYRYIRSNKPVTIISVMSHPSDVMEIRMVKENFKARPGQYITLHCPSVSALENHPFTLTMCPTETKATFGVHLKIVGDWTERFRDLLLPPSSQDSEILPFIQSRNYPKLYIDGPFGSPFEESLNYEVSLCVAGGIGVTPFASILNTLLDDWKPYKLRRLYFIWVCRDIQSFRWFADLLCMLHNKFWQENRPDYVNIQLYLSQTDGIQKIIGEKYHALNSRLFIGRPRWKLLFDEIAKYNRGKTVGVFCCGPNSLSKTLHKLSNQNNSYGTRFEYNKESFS
Chain of NADPH oxidase 2 (Homo sapiens) (P04839 whole entry, looked up): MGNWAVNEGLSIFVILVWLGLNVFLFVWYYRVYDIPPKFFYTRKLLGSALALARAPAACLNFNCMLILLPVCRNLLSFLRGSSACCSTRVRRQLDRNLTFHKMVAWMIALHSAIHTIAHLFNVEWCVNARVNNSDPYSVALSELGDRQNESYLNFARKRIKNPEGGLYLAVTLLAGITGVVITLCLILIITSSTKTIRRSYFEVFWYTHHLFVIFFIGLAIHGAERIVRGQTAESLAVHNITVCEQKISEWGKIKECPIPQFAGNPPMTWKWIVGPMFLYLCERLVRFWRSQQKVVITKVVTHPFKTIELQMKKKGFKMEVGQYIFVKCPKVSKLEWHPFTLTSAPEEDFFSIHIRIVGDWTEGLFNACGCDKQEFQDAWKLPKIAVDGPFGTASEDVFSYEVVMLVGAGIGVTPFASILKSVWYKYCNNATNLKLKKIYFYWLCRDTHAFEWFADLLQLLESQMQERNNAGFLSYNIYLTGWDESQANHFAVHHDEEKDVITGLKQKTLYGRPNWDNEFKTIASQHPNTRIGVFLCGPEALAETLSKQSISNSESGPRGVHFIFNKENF

For `O=C1[C@H]2C=C(I)[C@H](C[C@@H]2OCCCCO)[C@@]12CO2`, the z-score was -0.989 (inactive) in assay [1]; 1.01 (inactive) in assay [3]; -0.171 (inactive) in assay [4]; 0.282 (inactive) in assay [5]; -0.039 (inactive) in [6]; 0.764 in assay [7]. Besides, the z-score in assay [8] was -0.0538 (inactive); in assay [9], 0.491 (inactive); in assay [10], -0.584; in [11], -0.292; in assay [12], -0.393; in assay [13] it was -0.66. Besides, the z-score in assay [14] was -0.739; in [15], -0.954; in assay [16], -1.71; in [17] it was -0.431 (inactive); in assay [18] it was -1.13; in [19] it was -0.509. Also, the z-score in assay [20] was 0.109 (inactive). The same compound registered a composite z-score in assay [2] of 0.0437.
`COCCCNC(=O)[C@@H]1c2ccccc2C(=O)N(Cc2ccccc2OC)[C@H]1c1ccc(CO)cc1`: the z-score is 0.876 (inactive) in assay [1]; 1.54 (inactive) in [3]; -0.0902 (inactive) in [4]; 0.591 (inactive) in [5]; -0.631 (inactive) in assay [6]; 2.45 in [7]. Besides, the z-score was -1.79 (inactive) in [8]; -3.52 (inactive) in assay [9]; -5.09 in assay [10]; -0.0798 in assay [11]; 1.02 in assay [12]; -0.429 in [13]. Also, the z-score in assay [14] is 0.528; in [15], -0.447; in assay [16], 1.59; in [17] it was -0.588 (inactive); in assay [18], -0.171; in assay [19] it was -0.391. Also, in [20], the z-score is 1.71 (inactive). Besides, the composite z-score in assay [2] was 0.278.
`COc1ccccc1CN1C(=O)c2ccccc2[C@@]2(Cc3ccccc3N(CCCN(C)C)C2=O)[C@@H]1c1ccc(CO)cc1`: the z-score was 2 (inactive) in [1]; 0.599 (inactive) in assay [3]; -0.678 (inactive) in assay [4]; -0.795 (inactive) in assay [5]; -1.1 (inactive) in assay [6]; 2.55 in assay [7]. Also, the z-score in assay [8] was -0.841 (inactive); in assay [9] it was -1.61 (inactive); in assay [10], 1.51; in assay [11], -0.733; in [12], 1.31; in assay [13] it was -0.655. Further, the z-score in [14] was 0.229; in assay [15], -0.0261; in assay [16], 0.511; in assay [17], -0.459 (inactive); in assay [18], 0.00572; in assay [19], -0.343. Besides, the z-score in assay [20] is -0.483 (inactive). The composite z-score in [2] was -0.152.
`COCCOC(=O)N1C(=O)[C@@]2(c3cc(C#CC4=CCCCC4)ccc31)[C@H](c1ccc(OCCO)cc1)N1[C@H](c3ccccc3)[C@H](c3ccccc3)OC(=O)[C@H]1[C@@H]2C(=O)N1CCc2cc(OC)c(OC)cc2C1`: the z-score in assay [1] is 1.8 (inactive); in assay [3], 3.15 (inactive); in assay [4], 2.02 (inactive); in assay [5], 0.817 (inactive); in [6], 1.13 (inactive); in assay [7], 0.0337. The z-score is 0.711 (inactive) in [8]; 0.842 (inactive) in assay [9]; 1.43 in [10]; 1.31 in [11]; 0.453 in assay [12]; 1.96 in assay [13]. Besides, the z-score was 0.505 in [14]; -0.0521 in assay [15]; 0.578 in assay [16]; 2.21 (inactive) in [17]; -0.521 in [18]; -0.935 in assay [19]. Moreover, in [20], the z-score is -1.12 (inactive). This compound also yielded a composite z-score in assay [2] of 0.26.
Take `O=C1O[C@H](c2ccccc2)[C@H](c2ccccc2)N2[C@H]1[C@@H](C(=O)NC[C@H](O)c1ccccc1)[C@]1(C(=O)Nc3ccc(C#CC4=CCCCC4)cc31)[C@H]2c1ccccc1OCCO`: the z-score was -0.161 (inactive) in [1]; 1.84 (inactive) in [3]; 2.06 (inactive) in assay [4]; -0.932 (inactive) in assay [5]; 2.06 (inactive) in assay [6]; 0.233 in assay [7]. Also, the z-score in assay [8] is 1.42 (inactive); in assay [9], 1.04 (inactive); in [10], 1.83; in [11] it was -2.45; in assay [12] it was -0.406; in [13], -3.88. In addition, the z-score was -3.28 in [14]; -4.23 in assay [15]; -2.22 in assay [16]; 1.26 (inactive) in [17]; -1.09 in assay [18]; -1.79 in [19]. Moreover, the z-score in assay [20] is -3.3 (inactive). Further, in [2], the composite z-score was 0.199.
In the case of `CCCC=C(CCC)[C@@H](NS(=O)(=O)c1ccc(Cl)cc1)c1ccc(C(=O)OC)cc1`, the z-score in [1] was -1.01 (inactive); in assay [3], -0.556 (inactive); in assay [4], -0.914 (inactive); in [5] it was -0.338 (inactive); in [6], -1.93 (inactive); in assay [7], 0.631. Besides, the z-score was 0.0199 (inactive) in assay [8]; 0.249 (inactive) in assay [9]; 1.39 in [10]; -1.18 in assay [11]; 0.391 in [12]; -0.845 in assay [13]. In addition, the z-score in assay [14] was 0.48; in [15], -0.595; in assay [16], -1.07; in assay [17], -0.542 (inactive); in [18], -0.906; in assay [19], -0.98. Moreover, the z-score in [20] was 0.475 (inactive). In addition, in assay [2], the composite z-score came out at 0.523.
`NC(=O)NCC#Cc1ccc2c(c1)[C@]1(C(=O)N2)[C@H](C(=O)O)[C@H]2C(=O)O[C@H](c3ccccc3)[C@H](c3ccccc3)N2[C@@H]1c1ccc(O)cc1`: the z-score in [1] was -1.29 (inactive); in assay [3] it was 0.141 (inactive); in assay [4], 0.0468 (inactive); in assay [5], -0.357 (inactive); in assay [6] it was 0.27 (inactive); in [7], -0.603. Moreover, the z-score was 1.17 (inactive) in assay [8]; -0.399 (inactive) in assay [9]; -0.349 in [10]; 0.715 in [11]; 0.407 in assay [12]; 0.611 in assay [13]. In addition, the z-score was -0.944 in [14]; 0.0565 in [15]; -1.43 in assay [16]; -1.56 (inactive) in assay [17]; 0.123 in [18]; 0.126 in assay [19]. For the same compound, the z-score in [20] was 1.22 (inactive). The composite z-score in assay [2] was 0.642.
